Screening results as filed in PubChem BioAssay.
HT1080NT lethal: kills 2HG-producing HT-1080-NT fibrosarcoma cells. HT-1080-NT fibrosarcoma viability, CellTiter-Glo ATP luminescence, 48 h. actives 1.6% (n = 360,000). Potency, µM (titrated, usually from 46.1 µM), for the others: at the top dose activity, negative = less viability, actives largely listed as cytotoxic;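 further: NT is the 2HG producing partner of a matched IDH1 knockdown line; potency means the concentration at half of the fitted maximal effect; 0% = DMSO-treated cells and -100% = media-only wells without cells; nearly all actives have a fitted effect of over 55% in size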
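Fibrosarcoma NT cells, 750 per well in 5% FBS RPMI, were exposed to compound for 48 hours. Viability: CellTiter-Glo luminescence.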
TDP1 cell CPT: DT40-hTDP1 cell growth loss with CPT | AID 686979 | actives 12% (n = 420,000) | chicken DT40 Tdp1-/-;hTDP1 cells + 20 nM CPT, ATP luminescence, 48 h | Potency, µM (series often up to 46.2 µM), for the others: at the top dose activity change, negative = growth inhibition, hits mostly inhibitors; further: potency means the concentration at half of the fitted maximal effect; nearly all actives have a fitted effect of over 55% in size
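Chicken DT40 Tdp1-/- cells complemented with human TDP1, 400 cells/well, exposed to compounds plus 20 nM camptothecin for at least 48 h at 37 C; viability read as ATP content by CellTiter-Glo luminescence.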
HT1080 IDH1KD tx: HT-1080 IDH1 knockdown cell toxicity (counter line); HT-1080 IDH1 knockdown viability, ATP luminescence, 48 h; Potency, µM (highest dose often 46.1 µM), for the others: at the top dose activity, negative = toxicity, most hits filed as cytotoxic; actives 2% (n = 360,000);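 further: potency means the concentration at half of the fitted maximal effect; 0% = DMSO wells and -100% = cell-free medium wells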
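Viability of IDH1-knockdown HT-1080 fibrosarcoma cells was assessed by CellTiter-Glo after 48 h at 37 °C with titrated compound; concentration-effect curves were classified by fit quality and response size.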
DT40 TDP1 no CPT: qHTS for Inhibitors of human tyrosyl-DNA phosphodiesterase 1 (TDP1): qHTS in cells in absence of CPT | DT40 Tdp1-/- hTDP1 cells, no CPT, ATP luminescence, 48 h | Potency, µM (doses to about 46.2 µM), without a hit: at the highest dose activity change, negative = growth inhibition, most hits filed as inhibitors | actives 15% (n = 420,000) | AID 686978, 2013; further: potency means the concentration at half of the fitted maximal effect; nearly all actives have a fitted effect of over 55% in size
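Growth kinetics read by CellTiter-Glo luminescence after ≥48 hr at 37 °C. Cells: DT40 Tdp1-/- stably carrying human TDP1, 400 per well, compound exposure in the absence of CPT (DMSO vehicle).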
IL1B secr inh: inflammasome signaling inhibition, IL-1 beta readout; THP-1 LPS/ATP IL-1B secretion, AlphaLISA, 16 h; stronger effect = lower value; activity change, % at 57.5 µM; actives 4.7% (n = 360,000); AID 743279; in the data active means activity change below about -50%; inconclusive means mostly about -30% to -49%
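Secreted IL-1B measured by AlphaLISA bead assay after 16 h compound exposure of THP-1 cells; compounds (final up to 57.5 uM) added 1 h before LPS (250 ng/mL) and ATP (1.25 mM) stimulation; lower signal means less secretion.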
ELG1 repair inh: ELG1-dependent DNA repair inhibition; HEK293T ELG1-luciferase reporter, luminescence, 16 h; DNA damage induced by 5-fluorouridine; Potency, µM (doses to about 46.1 µM), without a hit: top-dose activity change, negative = inhibition, most hits filed as inhibitors; actives 2.3% (n = 330,000); further: potency means the concentration at half of the fitted maximal effect; nearly all actives have a fitted effect of over 55% in size
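In this reporter screen, reduction of luminescence relative to DMSO vehicle indicated activity. Compounds and 5-fluorouridine were added together to 2,000 cells per well, incubated for 16 hr at 37 °C, then developed with ONE-Glo.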
The depositor's hits bear a star. A selection: hits, their analogues and other compounds. The true share with any hit is near 19%. Unless noted, the call rests on the fitted dose curve; in most records, active means well fitted curve in the direction sought with a large enough effect; inconclusive means small, poorly fitted or top-dose-only effect, or another doubt; inactive means no such curve, though single readings can be large; an effect the other way counts as inactive or inconclusive. Unless noted, on the % scale 0 is the no-effect control and ±100 the full control effect.

Results for COC(=O)C[C@H]1c2cc(C(F)(F)F)ccc2S(=O)(=O)N1C1CCCCC1 ?
HT1080NT lethal: 14%; TDP1 cell CPT: inconclusive; HT1080 IDH1KD tx: 6%; DT40 TDP1 no CPT: inconclusive; IL1B secr inh: 5

How did COCC#Cc1ccc2c(c1)O[C@@H](CN(C)C(=O)Nc1ccc(OC)cc1)[C@H](C)CN([C@H](C)CO)S2(=O)=O do in these assays?
HT1080NT lethal: 5%; TDP1 cell CPT: 16%; HT1080 IDH1KD tx: 13%; DT40 TDP1 no CPT: -3%; IL1B secr inh: 13

What do the screens show for `COc1cc(F)c(S(=O)(=O)Nc2c(C)n(C)n(-c3ccccc3)c2=O)cc1OC`?
TDP1 cell CPT: 6%; DT40 TDP1 no CPT: -9%

How did CCOc1ccc(C(C(=O)NCC2CCCO2)N(Cc2ccccc2)C(=O)c2snc(C(N)=O)c2N)cc1 (stereo unspecified) do in these assays?
HT1080NT lethal: 7%; TDP1 cell CPT: inconclusive; HT1080 IDH1KD tx: -3%; DT40 TDP1 no CPT: inconclusive; IL1B secr inh: 6; ELG1 repair inh: inconclusive

What do the screens show for `CCOc1cc(/C=C2\SC(=O)N(CC(=O)Nc3ccccc3F)C2=O)cc([N+](=O)[O-])c1O`?
HT1080NT lethal: -6%; TDP1 cell CPT: 8.2µM*; HT1080 IDH1KD tx: 0%; DT40 TDP1 no CPT: 21µM*; IL1B secr inh: -20; ELG1 repair inh: -13%

How did COc1cccc(C(=O)Nc2cccc(C(=O)OCc3cc(=O)n4c5c(sc4n3)CCCC5)c2)c1 do in these assays?
TDP1 cell CPT: inconclusive; DT40 TDP1 no CPT: 18µM*

Results for NC(c1csc(NC(=O)Nc2cccc(Cl)c2)n1)C1CCCCC1 (stereo unspecified) ?
HT1080NT lethal: 18µM*; TDP1 cell CPT: 18µM*; HT1080 IDH1KD tx: 18µM*; DT40 TDP1 no CPT: inconclusive; IL1B secr inh: -96*

How did Cc1ccc(C)c(N2CCN(Cc3csc(C)c3)CC2)c1 do in these assays?
TDP1 cell CPT: inconclusive; DT40 TDP1 no CPT: 23µM*

How did O=C(Nc1ccccc1)N(Cc1c[nH]c2ccccc12)C1CCCCCC1 do in these assays?
TDP1 cell CPT: 12µM*; DT40 TDP1 no CPT: 18µM*

What do the screens show for `CCC(C)NCCCOc1c(C)cc(C)cc1Br` (stereo unspecified)?
HT1080NT lethal: inconclusive; TDP1 cell CPT: inconclusive; HT1080 IDH1KD tx: inconclusive; DT40 TDP1 no CPT: 12µM*; IL1B secr inh: -76*; ELG1 repair inh: -9%

What do the screens show for `O=C(Nc1ccccc1)OCCCCOC(=O)Nc1ccccc1`?
HT1080NT lethal: 0%; TDP1 cell CPT: -1%; HT1080 IDH1KD tx: 1%; DT40 TDP1 no CPT: -19%; IL1B secr inh: -1

Results for CCCCCCCCN1C(=O)[C@H](CC(=O)NCc2cccc3ccccc23)C[C@@]2(C(=O)OCC)CCCC=C12 ?
HT1080NT lethal: inconclusive; TDP1 cell CPT: inconclusive; HT1080 IDH1KD tx: inconclusive; DT40 TDP1 no CPT: 16µM*; IL1B secr inh: -17

Results for CC1CCN(c2ccc(NC(=O)c3ccc(Br)o3)cc2)CC1 ?
HT1080NT lethal: 5%; TDP1 cell CPT: 3%; HT1080 IDH1KD tx: 16%; DT40 TDP1 no CPT: -4%; IL1B secr inh: inactive; ELG1 repair inh: inconclusive

What do the screens show for `CC1CCC(N2CC(=O)N(C3CCCCC3)C(c3ccc(F)cc3)C2=O)CC1` (stereo unspecified)?
TDP1 cell CPT: 4%; DT40 TDP1 no CPT: -21%
